Screening results (PubChem)
IP6K1 inhibitor: blocks human inositol hexakisphosphate kinase 1; Q92551; IP6K1 kinase, ADP-Glo luminescence, 2 h; active compounds read low; activity change, % (series mostly up to about 58 µM); 140,000 compounds, 0.81% hits; in the data active = activity change below about -25%; note: % is set by controls: 0 for no effect and ±100 for the full control effect
Target sequence (Q92551 whole entry, looked up): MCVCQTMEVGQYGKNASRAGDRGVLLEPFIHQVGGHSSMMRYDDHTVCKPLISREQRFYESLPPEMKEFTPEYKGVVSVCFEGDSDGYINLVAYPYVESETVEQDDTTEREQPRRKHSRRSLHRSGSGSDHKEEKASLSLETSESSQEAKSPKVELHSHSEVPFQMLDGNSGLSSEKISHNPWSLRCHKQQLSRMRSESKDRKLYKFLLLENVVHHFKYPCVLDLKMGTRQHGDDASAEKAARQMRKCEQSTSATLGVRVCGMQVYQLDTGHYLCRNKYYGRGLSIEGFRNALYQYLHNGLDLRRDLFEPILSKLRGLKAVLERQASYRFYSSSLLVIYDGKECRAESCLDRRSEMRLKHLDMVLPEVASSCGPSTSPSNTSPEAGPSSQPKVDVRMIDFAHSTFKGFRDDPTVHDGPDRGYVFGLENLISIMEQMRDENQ
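ADP-Glo luminescence measures ADP made by human IP6K1 during a 2 h RT reaction with ATP/IP6 (mix at 1.3 mM/130 uM); top library doses 57.5 and 19.1 uM final.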
SNCA expr inhib: inhibitors of alpha-synuclein (SNCA) gene expression; Potency, µM (top dose mostly 57.2 µM), for the others: at the top dose activity change, negative = inhibition, hits mostly inhibitors; 140,000 compounds, 0.17% hits; AID 1671194; HEK-293 SNCA-luciferase knock-in, luminescence, 24 h;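 note: potency is the fitted concentration of half-maximal effect; plate controls were DMSO cells for no effect and cell-free wells for full effect; nearly all actives have a fitted effect of over 45% in size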
HEK293 viab: cell viability loss counter-screen; HEK-293-SNCA-luc viability, GF-AFC fluorescence, 24 h; Potency, µM (series often up to 57.1 µM), for the others: top-dose activity change, negative = cytotoxicity, usual class: cytotoxic; 150,000 compounds, 0.12% hits;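 note: potency is the fitted concentration of half-maximal effect; 0% = DMSO-treated cells and -100% = medium-only wells without cells; nearly all actives have a fitted effect of over 30% in size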
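Cytotoxicity counterscreen: after 24 h compound treatment of genome-edited SNCA-luciferase HEK-293 cells, live-cell protease substrate GF-AFC read by fluorescence after 30 min; activity scaled between DMSO (0%) and medium-only (-100%), curves Hill-fitted.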
KDM5B inh: blocks human KDM5B histone demethylase activity | Q9UGL1 | KDM5B demethylase, FDH-coupled NADH fluorescence (FDH is formaldehyde dehydrogenase) | Potency, µM (doses to about 57.7 µM), most hits filed as inhibitors | 220,000 compounds, 2.6% hits; note: potency is the fitted concentration of half-maximal effect; 0% is about no effect; nearly all actives have a fitted effect of over 70% in size
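Measured: NADH fluorescence change, 30 min, RT. System: KDM5BΔAP 200 nM final, H3K4me3 peptide, α-KG, Fe(II), ascorbate, NAD⁺ plus FDH, pH 7.5 HEPES. Compounds: titrated, 10 min pre-incubation with enzyme.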
* hit, by the source's call; i = inactive; ? = inconclusive; nt = not tested or not shown; ! = a repeat was not active; [ ] = dose if it differs, or a comment. Rows were chosen to be rich in hits. Some 2.9% of all compounds tested hit in one or more screens of this group. Unless noted, calls come from the whole dose curve; as a rule, active = well fitted curve in the direction sought with a large enough effect; inconclusive = small, poorly fitted or top-dose-only effect, or another doubt; inactive = no such curve, though single readings can be large; an effect the other way counts as inactive or inconclusive.

SMILES	IP6K1 inhibitor	SNCA expr inhib	HEK293 viab	KDM5B inh
CC(C)C(CNC(=O)c1cc(-c2ccncc2)nc2ccccc12)N(C)C (centres undefined)	nt	nt	nt	i
Fc1ccc2nc([C@H]3CCN(Cc4ncc[nH]4)C3)[nH]c2c1	31	-3%[87.6 µM]	7%[87.6 µM]	28µM*
COc1ccc(CC(=O)N2C[C@@H](CO)[C@@H]3Oc4ccc(Cl)cc4[C@@H]32)cc1	-3	nt	nt	nt
COc1cc(-c2ccnc3nc(C(C)C)nn23)cc(OC)c1OC	-5	17%	-4%	?
CCC(=O)N1N=C(c2cccc(NS(C)(=O)=O)c2)CC1c1ccc2nccnc2c1 (centres undefined)	nt	nt	nt	i
CCc1noc(-c2ccn3c(CNC(=O)Cc4cccc(OC)c4)nnc3c2)n1	12	6%	-12%	22µM*
O=C(NC1CCN(c2cc(-c3cccs3)[nH]n2)C1)c1cccs1 (centres undefined)	8	-22%	1%	?
Cn1c(=O)c(-c2cccc(Cl)c2)c(O)c2ccccc21	nt	nt	nt	i
Cc1ccc(-c2cc3c(=O)n(CCNC(=O)c4cc(C5CC5)[nH]n4)ccn3n2)c(C)c1	-4	38%	-11%	i
CN(C)C[C@@H]1CN(c2ncccn2)C[C@H]1NC(=O)COc1ccc(Cl)cc1	5	0%	-14%	28µM*
Cc1ccc(-c2cc3c(=O)n(CCNC(=O)c4nn(C)c5ccccc45)ccn3n2)c(C)c1	0	8%	-14%	28µM*
CNc1ccnc(N2CCC(N3CCCC(C(=O)N4CCCC4)C3)CC2)n1 (centres undefined)	-9	17%	-1%	?
COc1ccc(NC(=O)C2(C)CCc3cnc(N4CCOCC4)nc32)cc1 (centres undefined)	16	-10%[87.6 µM]	17%[87.6 µM]	40µM*
COc1ccc(-c2cc(C(=O)N3CCOCC3)c3c(C)nn(-c4ccccc4)c3n2)cc1	2	176%	-2%	79µM*
Cn1nc(C(=O)NCc2ccccc2)c2c1-c1ccccc1SC2	-22	53%	-6%	?
COc1cccc(-c2nc(N3CCOCC3)cc3c2CN(C)C3=O)c1	7	19%[87.6 µM]	0%[87.6 µM]	35µM*
c1cc(-c2cc3c(ccn3Cc3ccncc3)c(N3CCOCC3)n2)cc(N2CCOCC2)c1	4	13%	-6%	20µM*
O=C(NCc1ccc(Cl)nc1)c1cccn2nccc12	5	?	0%[87.6 µM]	35µM*
COc1cccc(-c2noc(CC3CCN(C(=O)c4cc(Cl)ccc4F)CC3)n2)c1	-24	?	?	?
Cc1ccc(O)c(CN2CC[C@@H](c3ccc4ccccc4c3)[C@H](O)C2)n1	6	-23%	5%	i
O=C(N[C@H](Cc1ccccn1)C1CC(O)C1)c1cccc2c1NCCC2 (some centres undefined)	-4	29%	7%	32µM*
Cc1ccc(Nc2ccnc(N3CCCC(C(=O)NCC(F)F)C3)n2)cc1 (centres undefined)	-2	-12%	8%[12.5 µM]	nt
c1ccc(-c2nc3ccncc3[nH]2)nc1	1	-23%[87.6 µM]	0%[87.6 µM]	126µM*!
CN1c2cccnc2CN(CC2CCCCC2)CC[C@H]1CO	-4	10%[87.6 µM]	-5%[87.6 µM]	28µM*
CC(C)Oc1cccc2c1c(NC(=O)c1ccn(C)n1)nn2Cc1ccccc1	19	?	-25%	25µM*
SMILES	IP6K1 inhibitor	SNCA expr inhib	HEK293 viab	KDM5B inh
O=C1OCCCN1CCNc1ccc(-c2nc(-c3ccccc3F)no2)cn1	3	1%	-3%	28µM*
COc1ccc(NC(=O)c2ccc3c(c2)C2(CCCN(C)C2)CN3Cc2cccnc2)cc1 (centres undefined)	6	9%	1%	i
COCc1nc2nc(-c3ccccc3)c(Nc3ccc(F)cc3)cc2n1C	9	3%[87.6 µM]	3%[87.6 µM]	32µM*
Cc1ccc(-c2nnc([C@H]3CCN(C(C)C)C3)o2)cc1	8	89%[87.6 µM]	1%[87.6 µM]	32µM*
Cn1cc(CC(=O)N2CCCc3ncc(C(=O)N4CCC(c5ccccc5)CC4)cc32)c2ccccc21	15	?	?	i
COCCNC(=O)Cc1c[nH]c2ncc(-c3ccccc3)cc12	18	-28%[87.6 µM]	7%[87.6 µM]	40µM*
O=C(O)Cn1ccc2cc(OCCc3cccc(-c4ccc(Cl)cc4)c3)cnc21	-8	?	7%[87.6 µM]	35µM*
Cc1occc1C(=O)N[C@@H]1CN(c2ncccn2)C[C@H]1CO	2	-26%	13%	?
COc1ccc(OC)c(NC(=O)CSC2=Nc3ccccc3C3=NC(CC(=O)NCc4ccco4)C(=O)N23)c1 (centres undefined)	-25*	-27%	2%	i
CN(C)C(CNC(=O)C1CC=CCC1)c1ccsc1 (centres undefined)	nt	nt	nt	i
O=C(CCc1cc2n(n1)CCCNC2)N1CCCC(c2nnc3ccccn23)C1 (centres undefined)	1	2%	-10%	11µM*
O=C(O)c1cc(NS(=O)(=O)c2cc(F)cc(F)c2)ccc1Cl	nt	nt	nt	i
CC1(C(=O)Nc2ccccc2)CN(Cc2ccccc2)Cc2ccc(N3CCOCC3)nc21 (centres undefined)	12	?	-25%	13µM*
O=C(NCc1ccc2c(c1)OCO2)c1nc(-c2ccc(F)cc2)c2ccccn12	19	-10%	2%	?
CC(C)NC(=O)c1nc(-c2cccc(F)c2)c2cnccn12	13	-12%[87.6 µM]	?	32µM*
Cc1cccc(NC(=O)C2CC(=O)N(c3n[nH]c4cccc(F)c34)C2)c1 (centres undefined)	-10	-9%	-5%	?
CC1C=CC(C)N1c1ncnc2c1CN(C1CCNC1)C(=O)CN2C (centres undefined)	-1	?	-5%	89µM*
CCOc1ccccc1C(=O)N1CCC2(CC1)CN(c1ncccn1)CC2CO (centres undefined)	7	22%	-12%	32µM*
O=C(NCCc1ccc(Cl)cc1)c1nc(-c2ccc(F)cc2)c2cnccn12	5	-8%	2%	32µM*
COc1ccc(Nc2ccnc(N3CCC(NC(=O)c4ccccc4F)CC3)n2)cc1	12	19%	-17%	nt
CN1CCCC2(CCN(C(=O)CCCOc3ccccc3)C2)C1=O (centres undefined)	15	19%	1%	i
CN1CCC(N2CC[C@H](c3nnc(-c4ccc(Cl)cc4)o3)C2)CC1	9	8%[87.6 µM]	5%[87.6 µM]	?
COc1ccc(-c2c(C(=O)NCc3ccc(F)c(F)c3)nc3sccn23)cc1	7	-2%	-3%	nt
COC(=O)CNC(=O)C1CCCN(c2nc3ncccc3o2)C1 (centres undefined)	9	-10%[87.6 µM]	4%[87.6 µM]	28µM*
CN(C)CCNC(=O)c1nc2nc(-c3ccccc3)c(-c3cccc(CO)c3)cc2n1C	0	14%[87.6 µM]	-17%[87.6 µM]	10µM*
CCOC(=O)[C@@H]1CN(C(=O)c2ccc(C)cc2)[C@H]2c3cccc(F)c3O[C@@H]12	12	nt	nt	nt
